Where “and” joins values, the source holds several entries; their conditions need not be identical. Equal entries are not always repeated. About 2,000 (36%) of roughly 5,500 compounds were called active. Roughly 18% stayed inconclusive and do not appear here. Cut-off read from the data, not from the text of the source: active = normalized growth mostly below about 0.91 (no sharp cut-off); inconclusive = no clear call, values can overlap the other calls; inactive = mostly above about 0.92. This is one part of the list. The source holds several records for some structures; these can differ, active in one and inactive in another.
Test: chemical genetic growth profiling, strain panel (AID 1159580);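 note: tested at 20 µM; growth read once vehicle control cultures reached saturation at 30 °C; 1 = growth at the plate median or of vehicle wells; lower values mean less growth of the strain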
Details: growth OD

Measured: normalized growth

CN1CCc2cccc3c2C1Cc1ccc(O)c(O)c1-3 (stereo not drawn)
inactive: S. cerevisiae deletion strains, locus YKL009W, strain mrt4, stronger effect = lower value 1.01 | S. cerevisiae deletion strains, locus YKL068W, stronger effect = lower value 0.996 | S. cerevisiae deletion strains, locus YKL085W, strain MDH1 (second series), stronger effect = lower value 1 | S. cerevisiae deletion strains, locus YKL085W, strain MDH1, stronger effect = lower value 1 | S. cerevisiae deletion strains, locus YKL190W, strain CNB1, stronger effect = lower value 1.01 | S. cerevisiae deletion strains, locus YKR001C, strain vps1, stronger effect = lower value 1 | S. cerevisiae deletion strains, locus YKR026C, strain gcn3, stronger effect = lower value 1.01 | S. cerevisiae deletion strains, locus YKR091W, strain srl3, stronger effect = lower value 0.993 | S. cerevisiae deletion strains, locus YLL001W, strain dnm1, stronger effect = lower value 0.967 | S. cerevisiae deletion strains, locus YLL026W, stronger effect = lower value 0.988 | S. cerevisiae deletion strains, locus YLL041C, strain sdh2, stronger effect = lower value 0.995 | S. cerevisiae deletion strains, locus YLR039C, strain RIC1, stronger effect = lower value 1.04 | S. cerevisiae deletion strains, locus YLR058C, strain SHM2, stronger effect = lower value 1.01 | S. cerevisiae deletion strains, locus YLR102C, strain apc9, stronger effect = lower value 0.997 | S. cerevisiae deletion strains, locus YLR113W, strain HOG1, stronger effect = lower value 1.02 | S. cerevisiae deletion strains, locus YLR221C, strain rsa3, stronger effect = lower value 0.932 | S. cerevisiae deletion strains, locus YLR258W, strain gsy2, stronger effect = lower value 0.958 | S. cerevisiae deletion strains, locus YLR262C, strain YPT6, stronger effect = lower value 1.09 | S. cerevisiae deletion strains, locus YLR268W, strain sec22, stronger effect = lower value 1.01 | S. cerevisiae deletion strains, locus YLR330W, strain CHS5, stronger effect = lower value 1.01 | S. cerevisiae deletion strains, locus YLR342W, strain FKS1 (second series), stronger effect = lower value 1.02 | S. cerevisiae deletion strains, locus YLR357W, strain rsc2, stronger effect = lower value 0.889 | S. cerevisiae deletion strains, locus YLR370C, strain arc18, stronger effect = lower value 0.96 | S. cerevisiae deletion strains, locus YLR371W, strain rom2, stronger effect = lower value 0.996 | S. cerevisiae deletion strains, locus YLR384C, strain iki3, stronger effect = lower value 1 | S. cerevisiae deletion strains, locus YLR418C, strain cdc73, stronger effect = lower value 1.01 | S. cerevisiae deletion strains, locus YML016C, strain PPZ1, stronger effect = lower value 1.01 | S. cerevisiae deletion strains, locus YML032C, strain rad52, stronger effect = lower value 0.99 | S. cerevisiae deletion strains, locus YML120C, strain ndi1, stronger effect = lower value 0.993 | S. cerevisiae deletion strains, locus YML124C, strain tub3, stronger effect = lower value 0.99 | S. cerevisiae deletion strains, locus YMR078C, strain ctf18, stronger effect = lower value 0.988 | S. cerevisiae deletion strains, locus YMR125W, strain sto1, stronger effect = lower value 0.966 | S. cerevisiae deletion strains, locus YMR129W, stronger effect = lower value 1 | S. cerevisiae deletion strains, locus YMR205C, strain PFK2, stronger effect = lower value 0.93 | S. cerevisiae deletion strains, locus YMR223W, strain ubp8, stronger effect = lower value 0.994 | S. cerevisiae deletion strains, locus YMR231W, strain pep5, stronger effect = lower value 0.972 | S. cerevisiae deletion strains, locus YMR307W, strain GAS1, stronger effect = lower value 1.03 | S. cerevisiae deletion strains, locus YNL067W, strain RPL9B, stronger effect = lower value 0.998 | S. cerevisiae deletion strains, locus YNL128W, strain TEP1, stronger effect = lower value 1.01 and 0.937 | S. cerevisiae deletion strains, locus YNL153C, strain GIM3, stronger effect = lower value 1 | S. cerevisiae deletion strains, locus YNL175C, strain NOP13, stronger effect = lower value 0.96 | S. cerevisiae deletion strains, locus YNL183C, strain NPR1, stronger effect = lower value 0.984 | S. cerevisiae deletion strains, locus YNL197C, strain WHI3, stronger effect = lower value 0.931 | S. cerevisiae deletion strains, locus YNL224C, strain SQS1, stronger effect = lower value 1.05 | S. cerevisiae deletion strains, locus YNL233W, strain BNI4, stronger effect = lower value 1.01 | S. cerevisiae deletion strains, locus YNL250W, strain rad50, stronger effect = lower value 1.01 | S. cerevisiae deletion strains, locus YNL271C, strain bni1, stronger effect = lower value 0.985 | S. cerevisiae deletion strains, locus YNL298W, strain CLA4, stronger effect = lower value 0.992 | S. cerevisiae deletion strains, locus YNL307C, strain MCK1, stronger effect = lower value 0.991 | S. cerevisiae deletion strains, locus YNL322C, strain KRE1 (second series), stronger effect = lower value 1.01 | S. cerevisiae deletion strains, locus YNR049C, strain mso1, stronger effect = lower value 0.98 | S. cerevisiae deletion strains, locus YNR052C, strain pop2, stronger effect = lower value 0.987 | S. cerevisiae deletion strains, locus YOL006C, strain TOP1, stronger effect = lower value 0.926 | S. cerevisiae deletion strains, locus YOL012C, strain htz1 1.12 | S. cerevisiae deletion strains, locus YOL147C, strain pex11, stronger effect = lower value 0.992 | S. cerevisiae deletion strains, locus YOR001W, strain rrp6, stronger effect = lower value 0.944 | S. cerevisiae deletion strains, locus YOR061W, strain CKA2, stronger effect = lower value 1.02 | S. cerevisiae deletion strains, locus YOR069W, strain VPS5, stronger effect = lower value 1.01 | S. cerevisiae deletion strains, locus YOR080W, strain dia2, stronger effect = lower value 0.993 | S. cerevisiae deletion strains, locus YOR136W, strain idh2, stronger effect = lower value 0.987 | S. cerevisiae deletion strains, locus YOR144C, strain elg1, stronger effect = lower value 0.998 | S. cerevisiae deletion strains, locus YOR184W, strain ser1, stronger effect = lower value 1.02 | S. cerevisiae deletion strains, locus YOR231W, strain MKK1, stronger effect = lower value 1.06 | S. cerevisiae deletion strains, locus YOR290C, strain snf2, stronger effect = lower value 0.979 | S. cerevisiae deletion strains, locus YOR316C, strain cot1, stronger effect = lower value 0.992 | S. cerevisiae deletion strains, locus YPL078C, strain atp4, stronger effect = lower value 0.988 | S. cerevisiae deletion strains, locus YPL106C, strain sse1, stronger effect = lower value 0.94 | S. cerevisiae deletion strains, locus YPL240C, strain hsp82, stronger effect = lower value 1.01 | S. cerevisiae deletion strains, locus YPL256C, strain CLN2, stronger effect = lower value 1.06 | S. cerevisiae deletion strains, locus YPR119W, strain clb2, stronger effect = lower value 0.994 | S. cerevisiae deletion strains, locus YPR141C, strain kar3, stronger effect = lower value 0.997 | S. cerevisiae deletion strains, locus YPR163C, strain tif3, stronger effect = lower value 0.986 | S. cerevisiae deletion strains, locus YPR167C, strain met16, stronger effect = lower value 0.998 | S. cerevisiae deletion strains, strain wtn01, stronger effect = lower value 1 | S. cerevisiae strains, strain wild type, stronger effect = lower value 1.01
active: S. cerevisiae deletion strains, locus YKL160W, strain elf1, stronger effect = lower value 0.871 | S. cerevisiae deletion strains, locus YLR027C, strain aat2, stronger effect = lower value 0.918 | S. cerevisiae deletion strains, locus YLR262C, strain YPT6 (second series), stronger effect = lower value 0.645 | S. cerevisiae deletion strains, locus YLR320W, strain mms22, stronger effect = lower value 0.8 | S. cerevisiae deletion strains, locus YLR342W, strain FKS1, stronger effect = lower value 0.855 | S. cerevisiae deletion strains, locus YMR058W, strain fet3, stronger effect = lower value 0.573 | S. cerevisiae deletion strains, locus YNL071W, strain lat1, stronger effect = lower value 0.627 | S. cerevisiae deletion strains, locus YNL209W, strain ssb2, stronger effect = lower value 0.808 | S. cerevisiae deletion strains, locus YNL248C, strain rpa49, stronger effect = lower value 0.858 | S. cerevisiae deletion strains, locus YOR070C, strain gyp1, stronger effect = lower value 0.864 | S. cerevisiae deletion strains, locus YOR083W, strain WHI5 (second series), stronger effect = lower value 0.815 | S. cerevisiae deletion strains, locus YOR083W, strain WHI5, stronger effect = lower value 0.875 | S. cerevisiae deletion strains, locus YOR106W, strain vam3, stronger effect = lower value 0.607 | S. cerevisiae deletion strains, locus YOR265W, strain rbl2, stronger effect = lower value 0.91 | S. cerevisiae deletion strains, locus YOR270C, strain vph1, stronger effect = lower value 0.597 | S. cerevisiae deletion strains, locus YPL051W, strain arl3, stronger effect = lower value 0.746 | S. cerevisiae deletion strains, locus YPL241C, strain CIN2, stronger effect = lower value 0.311
1 (inactive) and 0.35 (active): S. cerevisiae deletion strains, locus YJR075W, strain HOC1, stronger effect = lower value

— PubChem BioAssay AID1159580 (chemical genetic matrix, 2015)
